Experimental findings from PubChem BioAssay are described below.

Values joined by “and” are separate entries in the source; they are usually repeats but may differ in a detail not shown here. Identical values can stand only once. Records with an inconclusive call do not appear. Active and inactive are the calls of the source.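 How the source made its calls, unless noted: active means GFP response, as percent of the DMSO control, above the screen-wide mean plus 3 SD, about 139; inconclusive means no response measured because the compound's own fluorescence interfered; inactive means the rest.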

A short description of the first experiment: rapamycin-like changes in RPL19A-GFP expression – cell-based, S. cerevisiae, multiplex flow cytometry, primary screen (AID 1862; in the data active means percent of DMSO control GFP below about 86%;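 further: lower values mimic rapamycin by blocking the RPL19A rise seen in DMSO cells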). The following applies: S. cerevisiae RPL19A-GFP strain, flow cytometry fluorescence, 3 h; at 10 µM; hits give low values.
On to `C[N+]1(C)CCc2cc3c(cc2[C@H]1[C@@H]1OC(=O)c2c1ccc1c2OCO1)OCO3`, for which the percent of DMSO control GFP was 105% (inactive) and 102% (inactive).

As for `COc1ccc(NC2=NCC(C)S2)cc1` (stereo not drawn), the percent of DMSO control GFP is 103% (inactive).

Turning to `CC12CN3CC(C)(CN(C1)C3c1cccs1)C2O` (stereo not drawn), the percent of DMSO control GFP was 105% (inactive).

As for `O=C1NCCN2CCCC12` (stereo not drawn), the percent of DMSO control GFP was 100% (inactive).

Regarding `NNC(=O)c1ccc(Cl)cc1`, the percent of DMSO control GFP was 102% (inactive).

Consider `CN1CCN(C(=O)OC2c3nccnc3C(=O)N2c2ccc(Cl)cn2)CC1` (stereo not drawn), for which the percent of DMSO control GFP is 99.9% (inactive).

Turning to `O=c1[nH]c2ccccc2n1C1CCN(CCCC(c2ccc(F)cc2)c2ccc(F)cc2)CC1`, the percent of DMSO control GFP was 97.1% (inactive).

As for `O=C1NC(=O)C2(Cc3ccccc3N3CCCC32)C(=O)N1c1ccc(Cl)cc1` (stereo not drawn), the percent of DMSO control GFP is 106% (inactive).

Turning to `CC1CCC[C@H](O)CCCCCc2cc(O)cc(O)c2C(=O)O1` (stereo partly drawn), the percent of DMSO control GFP is 102% (inactive).

For the compound `O=c1cccc2n1C[C@H]1C[C@@H]2CN2CCCC[C@@H]12`, the percent of DMSO control GFP is 97.6% (inactive).

Consider `CC(=O)OC1C2CCC1C(N1CCCC1)CC2` (stereo not drawn), for which the percent of DMSO control GFP is 98.7% (inactive).

With `CCOc1ccc(C2C(C#N)=C(N)Oc3c2c(=O)oc2ccccc32)cc1` (stereo not drawn), the percent of DMSO control GFP was 104% (inactive).

Take `COc1cc2c3cc1Oc1cc(ccc1O)C[C@@H]1c4c(cc(OC)c(O)c4Oc4ccc(cc4)C[C@H]3N(C)CC2)CCN1C`: the percent of DMSO control GFP is 88.2% (inactive).

As to `CN1CC[C@@]23CCCC[C@@H]2[C@@H]1Cc1ccc(O)cc13`, the percent of DMSO control GFP was 99.4% (inactive).

As to `O=c1c2ccccc2[se]n1-c1ccccc1`, the percent of DMSO control GFP was 99.6% (inactive).

On to `CC[N+]1(C)CCCC(OC(=O)C(O)(c2ccccc2)c2ccccc2)C1` (stereo not drawn), for which the percent of DMSO control GFP is 99% (inactive).

On to `C[C@]12CCC(=O)C=C1CCC1C2CC[C@@]2(C)C1CC[C@@]2(O)CC#N` (stereo partly drawn), for which the percent of DMSO control GFP was 99.8% (inactive).

In the case of `C[C@H]1CC[C@@]2(C)[C@@H](CC[C@@H]3[C@@H]2CC[C@]2(C)[C@@H](O)CC[C@@H]32)C1`, the percent of DMSO control GFP is 99.9% (inactive).

Take `C[C@H]1OC[C@@H](C[N+](C)(C)C)O1`: the percent of DMSO control GFP was 100% (inactive).

On to `CC(C)(C)C(O)C(Oc1ccc(Cl)cc1)n1cncn1` (stereo not drawn), for which the percent of DMSO control GFP was 105% (inactive).

In the case of `C[C@@H]1O[C@@H](O[C@H]2C[C@@H](O)[C@]3(CO)[C@H]4[C@H](O)C[C@]5(C)[C@@H](C6COC(=O)C6)CC[C@]5(O)[C@@H]4CC[C@]3(O)C2)[C@H](O)[C@H](O)[C@H]1O` (stereo partly drawn), the percent of DMSO control GFP was 97.3% (inactive).

Regarding `CC(=O)c1ccc(-c2ccccc2)cc1`, the percent of DMSO control GFP was 97% (inactive).

`CCOC(=O)c1cc2c(cn1)[nH]c1ccccc12`: the percent of DMSO control GFP is 98.4% (inactive).

A further experiment in a line: TOR pathway GLN3 branch reporter MEP2-GFP changes – S. cerevisiae, multiplex flow cytometry, primary screen (AID 1867).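 Further: median GFP channel fluorescence of barcode-gated MEP2-GFP cells measured by flow cytometry.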 Particulars: S. cerevisiae MEP2-GFP strain, 3 h, at 10 µM, hits give high values.
As to `CN1C[C@H](CNC(=O)OCc2ccccc2)C[C@@H]2c3cccc4c3c(cn4C)C[C@H]21`, the GFP response vs DMSO was 101% (inactive).

As for `C[N+]1(C)C2CCC1CC(OC(=O)C(CO)c1ccccc1)C2` (stereo not drawn), the GFP response vs DMSO was 99.3% (inactive).

Turning to `CCC1(c2ccccc2)C(=O)N(COC)C(=O)N(COC)C1=O`, the GFP response vs DMSO is 102% (inactive).

Turning to `CCn1c(O)c(C(=O)CC2NCCc3ccccc32)c(=O)n(CC)c1=S` (stereo not drawn), the GFP response vs DMSO is 118% (inactive).

In the case of `NC(=O)CN1CCCC1=O`, the GFP response vs DMSO was 113% (inactive).

Turning to `Cc1ccsc1C(=O)C1CCCN(Cc2cc3ccccc3o2)C1` (stereo not drawn), the GFP response vs DMSO is 98.3% (inactive).

Consider `CN1C2CCC1CC(OC(=O)c1ccc(Cl)cc1)C2` (stereo not drawn), for which the GFP response vs DMSO was 98.5% (inactive).

`Cn1c(O)c(C=NCCc2c[nH]c3ccccc23)c(=O)n(C)c1=O`: the GFP response vs DMSO is 111% (inactive).

Regarding `CC12CN3CC(C)(CN(C1)C3c1cccs1)C2=O` (stereo not drawn), the GFP response vs DMSO is 99.3% (inactive).

As to `[N-]=[N+]=CC(=O)OC[C@H](N)C(=O)O`, the GFP response vs DMSO is 102% (inactive).

For `COP(=O)(OC)C(O)C(Cl)(Cl)Cl` (stereo not drawn), the GFP response vs DMSO was 98.3% (inactive).

In the case of `CC(C)[N+](C)(CCC(C(N)=O)(c1ccccc1)c1ccccc1)C(C)C`, the GFP response vs DMSO is 107% (inactive).

In the case of `C[C@@]1(CO)[C@H](O)CC[C@@]2(C)[C@H]1CC[C@H]1C[C@@H]3C[C@@]12CC[C@]3(O)CO`, the GFP response vs DMSO is 106% (inactive).

For the compound `O=C1CCCC2=C1C(c1cccnc1)Nc1ccccc1N2` (stereo not drawn), the GFP response vs DMSO was 95.1% (inactive).

Consider `O=c1[nH]c(=S)n(-c2ccccc2)c(O)c1/C=N/N1CCCCC1c1cccnc1` (stereo not drawn), for which the GFP response vs DMSO was 100% (inactive).

With `Clc1ccc(C2NCCc3[nH]cnc32)cc1` (stereo not drawn), the GFP response vs DMSO is 98.3% (inactive).

Consider `Cc1ccc(-n2c(C)cc(/C=C3/C(=O)NC(=O)N(C)C3=O)c2C)cc1`, for which the GFP response vs DMSO was 103% (inactive).

Consider `C[N+]1(C)CCc2cc3c(cc2[C@H]1[C@@H]1OC(=O)c2c1ccc1c2OCO1)OCO3`, for which the GFP response vs DMSO is 102% (inactive) and 108% (inactive).

On to `COc1ccc(NC2=NCC(C)S2)cc1` (stereo not drawn), for which the GFP response vs DMSO is 101% (inactive).

As to `CC12CN3CC(C)(CN(C1)C3c1cccs1)C2O` (stereo not drawn), the GFP response vs DMSO is 98.3% (inactive).

Take `O=C1NCCN2CCCC12` (stereo not drawn): the GFP response vs DMSO was 99.7% (inactive).

Regarding `NNC(=O)c1ccc(Cl)cc1`, the GFP response vs DMSO is 103% (inactive).

Regarding `CN1CCN(C(=O)OC2c3nccnc3C(=O)N2c2ccc(Cl)cn2)CC1` (stereo not drawn), the GFP response vs DMSO is 112% (inactive).

Turning to `O=c1[nH]c2ccccc2n1C1CCN(CCCC(c2ccc(F)cc2)c2ccc(F)cc2)CC1`, the GFP response vs DMSO was 107% (inactive).

In the case of `O=C1NC(=O)C2(Cc3ccccc3N3CCCC32)C(=O)N1c1ccc(Cl)cc1` (stereo not drawn), the GFP response vs DMSO was 88.8% (inactive).

With `CC1CCC[C@H](O)CCCCCc2cc(O)cc(O)c2C(=O)O1` (stereo partly drawn), the GFP response vs DMSO is 99.7% (inactive).

Turning to `O=c1cccc2n1C[C@H]1C[C@@H]2CN2CCCC[C@@H]12`, the GFP response vs DMSO was 111% (inactive).

`CC(=O)OC1C2CCC1C(N1CCCC1)CC2` (stereo not drawn): the GFP response vs DMSO was 106% (inactive).

`CCOc1ccc(C2C(C#N)=C(N)Oc3c2c(=O)oc2ccccc32)cc1` (stereo not drawn): the GFP response vs DMSO is 99.6% (inactive).

Turning to `COc1cc2c3cc1Oc1cc(ccc1O)C[C@@H]1c4c(cc(OC)c(O)c4Oc4ccc(cc4)C[C@H]3N(C)CC2)CCN1C`, the GFP response vs DMSO is 125% (inactive).

For `CN1CC[C@@]23CCCC[C@@H]2[C@@H]1Cc1ccc(O)cc13`, the GFP response vs DMSO is 110% (inactive).

With `O=c1c2ccccc2[se]n1-c1ccccc1`, the GFP response vs DMSO was 94.6% (inactive).

With `CC[N+]1(C)CCCC(OC(=O)C(O)(c2ccccc2)c2ccccc2)C1` (stereo not drawn), the GFP response vs DMSO was 102% (inactive).

Consider `C[C@]12CCC(=O)C=C1CCC1C2CC[C@@]2(C)C1CC[C@@]2(O)CC#N` (stereo partly drawn), for which the GFP response vs DMSO was 105% (inactive).

In the case of `C[C@H]1CC[C@@]2(C)[C@@H](CC[C@@H]3[C@@H]2CC[C@]2(C)[C@@H](O)CC[C@@H]32)C1`, the GFP response vs DMSO is 103% (inactive).

`C[C@H]1OC[C@@H](C[N+](C)(C)C)O1`: the GFP response vs DMSO is 98.7% (inactive).

As to `CC(C)(C)C(O)C(Oc1ccc(Cl)cc1)n1cncn1` (stereo not drawn), the GFP response vs DMSO was 107% (inactive).

Take `C[C@@H]1O[C@@H](O[C@H]2C[C@@H](O)[C@]3(CO)[C@H]4[C@H](O)C[C@]5(C)[C@@H](C6COC(=O)C6)CC[C@]5(O)[C@@H]4CC[C@]3(O)C2)[C@H](O)[C@H](O)[C@H]1O` (stereo partly drawn): the GFP response vs DMSO is 102% (inactive).

In the case of `CC(=O)c1ccc(-c2ccccc2)cc1`, the GFP response vs DMSO was 120% (inactive).

Regarding `CCOC(=O)c1cc2c(cn1)[nH]c1ccccc12`, the GFP response vs DMSO is 103% (inactive).
